PubChem BioAssay AID1259343 (VanderVen Lab, College of Veterinary Medicine, Cornell …, 2017)
The campaign covered roughly 6,200 compounds. About 2,900 (47%) were called active. The set was probably picked from earlier hits. Some of the results follow. Values without a mark were called inactive. Cut-off read from the data, not from the text of the source: active = inhibition above about 50%; inactive = the rest.

Experiment: Mycobacterium tuberculosis growth inhibition, primary screen (AID 1259343)
Details: inhibition: at 10 µM, active compounds read high; outcome: 10 uM

Row | SMILES | inhibition
1 | CCOC(=O)C(C)Sc1ncnc2c1nnn2-c1ccc(OC)cc1 (stereo not given) | 75.5% (active)
2 | O=C(Nc1nnc(C(F)(F)F)s1)C1(c2cccc(Cl)c2)CC1 | 86.3% (active)
3 | COc1cccc(C(CN2CCN(C(=O)C=C(C)C)CC2)OCc2cccc(Cl)c2)c1 (stereo not given) | -4.3%
4 | O=S(=O)(NC1CCCCCC1)c1ccc(F)c(F)c1 | -47.6%
5 | CCC(=O)N(c1nnc(SCC(=O)c2cc(C)n(-c3cc(C)on3)c2C)s1)C1CC1 | 72.7% (active)
6 | c1cc(-c2nc3cc(Oc4ccc5oc(-c6ccncc6)nc5c4)ccc3o2)ccn1 | 32.7%
7 | COc1ccc(NC(C)c2nc(C)no2)cc1Cl (stereo not given) | 57.6% (active)
8 | NC(COCc1ccccc1)c1csc(Nc2nncc3ccccc23)n1 (stereo not given) | 71% (active)
9 | CCOc1ccc(-n2c(C)cc(C(=O)COc3cccc(-n4cnnn4)c3)c2C)cc1 | 89.6% (active)
10 | COC(=O)CN1C(c2ccc(OC)cc2)=Nc2ccc(Br)cc2C1c1ccccc1 (stereo not given) | 29.4%
11 | COc1cccc(CC(=O)N2CCOC(COc3ccc(Cl)c(C)c3)C2)c1 (stereo not given) | 4.53%
12 | O=C(CSc1ncnc2c1nnn2Cc1ccccc1F)OCc1ccccc1 | -8.15%
13 | CC(C)c1ccc(-n2nnnc2SCC(N)=O)cc1 | 32.2%
14 | CCOc1c(Br)cc(C=CC(=O)c2ccc(OC)cc2)cc1OC | 14.3%
15 | COCc1cccc(C(=O)Nc2ccc(C(C)(C)C)cc2)c1 | 60.8% (active)
16 | CC1CCN(S(=O)(=O)N2CC=C(c3c[nH]c4ccccc34)CC2)CC1 | 29.2%
17 | CN(Cc1cccnc1)C(=O)c1cc(COc2ccc(F)c(F)c2)on1 | 60.5% (active)
18 | Cc1cc(NC(=O)CNC(c2ccccn2)C(C)C)ccc1Cl (stereo not given) | 79.4% (active)
19 | C[CH2][Hg][S]c1ccccc1C(=O)O | 102% (active)
20 | Fc1cc(F)cc(Oc2ccc3c(C4CC4)noc3n2)c1 | 95.3% (active)
21 | C=CCn1c(COc2ccc3ccccc3c2)nc2ccccc21 | 26.8%
22 | CCc1cc(=O)[nH]c(-n2nc(C)cc2NC(=O)c2ccc([N+](=O)[O-])cc2)n1 | 101% (active)
23 | Nc1ccc(Cl)c(Cl)c1 | 85.7% (active)
24 | Cc1ccc(C(=O)OCc2cc(C)on2)c(O)c1 | -29.5%
25 | COC(=O)c1cc(C)nc(N(C)C)c1C(=O)OC | -14.7%

Row | SMILES | inhibition
26 | Fc1ccccc1CNCC1(c2ccnc(-c3ccc(Cl)cc3)c2)CC1 | 44%
27 | CCC(C(=O)c1ccc2ncccc2c1)c1ccccc1 (stereo not given) | 58.2% (active)
28 | CC(NC(=O)CCc1nnc(Cc2ccc(-c3ccccc3)cc2)o1)c1ccccc1 (stereo not given) | 37.7%
29 | Cc1cccc(Cn2nc(-c3ccc(Br)cc3)ccc2=O)c1 | 24.7%
30 | CCCCSC1=C(C#N)C(=O)NC(C)S1 (stereo not given) | 27.6%
31 | COc1cc(C(=O)C(C#N)C(=O)CC(C)(C)C)ccc1C (stereo not given) | 101% (active)
32 | Cc1cc(=O)[nH]c(-n2nc(C)cc2NC(=O)c2cccc([N+](=O)[O-])c2)n1 | 100% (active)
33 | c1ccc(-c2ccc(-c3nccn3CCn3ccnc3)s2)cc1 | -34.9%
34 | CCCCCCNS(=O)(=O)c1ccc(Br)s1 | 78.5% (active)
35 | O=C1NC(=O)C(=Cc2cc(Br)c(Sc3ccc(Cl)cc3)o2)S1 | 85.2% (active)
36 | COc1cc(C)c(CN(C)C(=O)CCl)cc1OC | -15.9%
37 | O=C1CSC2=NCN(c3ccc(I)cc3)CN12 | 63.4% (active)
38 | N#Cc1cc2c(nc1SCC(=O)OCc1ccccc1)CCC2 | 41.5%
39 | O=C(NC1CCCC1)c1cc(-c2cccs2)on1 | 93.6% (active)
40 | COc1ccc(CN2CCN(c3ncnc4c3cnn4-c3ccccc3)CC2)cc1F | 82.1% (active)
41 | Cc1[nH]c2ccccc2c1C(c1cccnc1)c1c(C)[nH]c2ccccc12 | 45.9%
42 | COc1cccc(C(C)N(C)Cc2nc(COc3ccccc3)no2)c1 (stereo not given) | 71.8% (active)
43 | C1=C(CCNc2ncnc3sc4c(c23)CCC4)CCCC1 | 97% (active)
44 | O=C(Nc1nnc(SCc2ccc(F)cc2)s1)c1ccccc1Br | 27.4%
45 | O=C1CCCC2=C1C(c1ccncc1)NC(=O)N2Cc1ccccc1 (stereo not given) | 85.2% (active)
46 | CCCNc1ncnc2c1c(-c1ccccc1)cn2-c1ccccc1 | 95.8% (active)
47 | O=C(c1ccc2c(c1)OCCO2)N1CCOC(CCc2ccccc2)C1 (stereo not given) | 39.8%
48 | Cc1cc(Cc2c(O)nc(N)[nH]c2=O)ccc1OC(C)C | 36.4%
49 | Cc1ccc(Cl)cc1N1CCN(C(=O)c2ccc(=O)[nH]c2)CC1 | 32.4%
50 | COCCOc1nc(-c2ccc(C(F)(F)F)cc2)n(-c2ccc(NC(=O)C(Cl)c3ccccc3)cc2)n1 (stereo not given) | 19.5%
